# The full list was thinned out, with hits kept by preference.
# nsP2pro primary = blocks chikungunya virus nsP2 protease peptide cleavage. Q8JUX6. FRET peptide cleavage, nsP2pro, fluorescence 1 h. Potency, µM (highest dose often 24.9 µM), actives largely listed as inhibitors. hit rate 1.1% among 31,000. AID 1964107; also: nearly all actives have a fitted effect of over 60% in size
#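 Purified recombinant nsP2pro (150 nM final) in 10 mM Tris-HCl pH 8.0 with 0.01% Tween 20 was preincubated 15 min at room temperature with compound (7 concentrations, up to 25 uM). FRET peptide 2 substrate (2.5 uM final) was then added; fluorescence was read after 1 h.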
# nsP2 cell sec = inhibits CHIKV nsP2 protease in cells; shares compounds with nsP2pro primary; cell-based CHIKV nsP2 protease reporter assay; Potency, µM (top dose mostly 51.1 µM), actives largely listed as inhibitors; hit rate 10% among 450; AID 1964100; also: nearly all actives have a fitted effect of over 70% in size
# CHIKV NSP2 FL = full-length CHIKV NSP2 protease inhibition, selectivity. Potency, µM (series often up to 50.7 µM), usual class: inhibitors. hit rate 39% among 410. Full-length CHIKV NSP2 protease enzymatic counterscreen. AID 1964101. shares compounds with nsP2pro primary; also: nearly all actives have a fitted effect of over 65% in size
# Furin counterscr = selectivity counter-screen for CHIKV nsP2 protease inhibitors: human furin | Recombinant human furin enzymatic counterscreen, fluorogenic substrate | shares compounds with nsP2pro primary | Potency, µM (titrated, usually from 50.6 µM), usual class: inhibitors | hit rate 6% among 410
# Target sequence (P09958 whole entry, looked up): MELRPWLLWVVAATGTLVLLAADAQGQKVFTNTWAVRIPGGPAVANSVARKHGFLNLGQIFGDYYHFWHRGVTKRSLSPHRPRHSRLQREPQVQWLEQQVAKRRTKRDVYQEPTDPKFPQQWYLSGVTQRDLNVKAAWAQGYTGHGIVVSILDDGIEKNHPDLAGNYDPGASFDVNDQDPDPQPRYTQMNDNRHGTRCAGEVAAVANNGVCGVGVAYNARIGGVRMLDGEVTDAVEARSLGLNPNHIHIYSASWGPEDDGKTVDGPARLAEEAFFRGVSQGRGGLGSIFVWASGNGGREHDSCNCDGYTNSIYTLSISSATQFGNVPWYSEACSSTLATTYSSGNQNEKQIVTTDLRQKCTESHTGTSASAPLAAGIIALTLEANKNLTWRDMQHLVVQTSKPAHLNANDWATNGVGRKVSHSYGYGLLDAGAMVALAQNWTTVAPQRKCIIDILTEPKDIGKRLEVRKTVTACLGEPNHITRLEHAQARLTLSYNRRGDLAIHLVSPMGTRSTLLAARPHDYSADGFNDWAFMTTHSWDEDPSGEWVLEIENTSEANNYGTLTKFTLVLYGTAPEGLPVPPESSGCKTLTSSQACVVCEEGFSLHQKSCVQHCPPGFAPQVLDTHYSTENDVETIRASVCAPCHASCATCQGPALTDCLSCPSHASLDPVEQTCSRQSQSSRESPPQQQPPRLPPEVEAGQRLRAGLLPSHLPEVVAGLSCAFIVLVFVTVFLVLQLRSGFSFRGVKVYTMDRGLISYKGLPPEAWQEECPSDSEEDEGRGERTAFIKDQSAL
# NS23 peptide cs = selectivity test for CHIKV nsP2 protease inhibitors: endogenous NS2/3 peptide | shares compounds with nsP2pro primary | Purified CHIKV nsP2 protease, endogenous NS2/3 peptide cleavage | Potency, µM (top dose mostly 51 µM), actives largely listed as inhibitors | hit rate 34% among 410 | AID 1964103; also: nearly all actives have a fitted effect of over 55% in size
# Papain cs = papain protease inhibition, counterscreen for nsP2pro inhibitors | purified papain protease activity, enzymatic inhibition | hit rate 5% among 410 | Potency, µM (doses to about 51 µM), usual class: inhibitors | shares compounds with nsP2pro primary
# nsP2pro confirm = confirmation of CHIKV nsP2 protease inhibitors | CHIKV nsP2 protease enzymatic activity, qHTS | hit rate 43% among 410 | shares compounds with nsP2pro primary | Potency, µM (doses to about 25.5 µM), hits mostly inhibitors | AID 1964105; also: nearly all actives have a fitted effect of over 75% in size
# HCV NS3 counter = HCV NS3/4A protease inhibition, counterscreen; shares compounds with nsP2pro primary; HCV NS3/4A protease biochemical counterscreen; Potency, µM (highest dose often 50.9 µM), usual class: inhibitors; hit rate 20% among 410; AID 1964106; also: nearly all actives have a fitted effect of over 55% in size
# Numbers stand for hits; i = inactive; ? = inconclusive; [ ] = dose if it differs, or a comment. Calls follow the shape of the full dose curve.
SMILES,nsP2pro primary,others
C=C1CCC2C(C)(C(=O)O)CCCC2(C)C1CCC1=CCOC1=O (stereo unspecified),i,
Oc1cccc(-c2c3nc(c(-c4cccc(O)c4)c4ccc([nH]4)c(-c4cccc(O)c4)c4nc(c(-c5cccc(O)c5)c5ccc2[nH]5)CC4)C=C3)c1,?,nsP2 cell sec=i;CHIKV NSP2 FL=18µM;Furin counterscr=i;NS23 peptide cs=18µM;Papain cs=?;nsP2pro confirm=14µM;HCV NS3 counter=i
CCCn1c(C)cnc1C1CCNC1 (stereo unspecified),i,
C=C1C(=O)O[C@@H]2C3=C(C)CCC[C@]3(C)CC[C@@]12O,3.1µM,nsP2 cell sec=?;CHIKV NSP2 FL=?;Furin counterscr=i;NS23 peptide cs=18µM;Papain cs=i;nsP2pro confirm=?;HCV NS3 counter=i
Cc1noc(C)c1-c1cnc(Nc2ccc(CN3CCN(C)CC3)cc2)c2c1CCO2,i,
O=C(NC1CCCCC1)OC[C@H]1C[C@@H]2CCN1C[C@@H]2c1cc(C2CCCC2)nc(-c2ccncc2)n1,7.9µM,nsP2 cell sec=i;CHIKV NSP2 FL=?;Furin counterscr=?;NS23 peptide cs=?;Papain cs=i;nsP2pro confirm=9µM;HCV NS3 counter=15µM
Cn1nnnc1Sc1ncnc2scc(I)c12,2.2µM,nsP2 cell sec=7.3µM;CHIKV NSP2 FL=i;Furin counterscr=i;NS23 peptide cs=i;Papain cs=i;nsP2pro confirm=i;HCV NS3 counter=?
COc1cccc(CN2C[C@@H](CO)[C@H](NC(=O)C3CC3)C2)n1,i,
Cc1ccoc1C(=O)N1CCc2c(nc(-c3cccnc3)nc2N(C)C)C1,i,
COc1ccccc1CCC(=O)N1c2ccccc2CC1c1nc(C2CC2)no1 (stereo unspecified),i,
COc1ccc(CNC(=O)C2CCN(Cc3ccccc3-c3ccccc3F)CC2)cc1,i,
Cc1cccc(NC(=O)CSc2cc(C)c3ccccc3n2)c1,i,
Clc1ccc(CSc2nc3ncc(Br)cc3[nH]2)cc1,i,
Cn1nnnc1Sc1ncnc2scc(Br)c12,i,
O=C(NCCc1ccccc1)N1CC(c2noc(C3CCCN3CC3CC3)n2)C1 (stereo unspecified),i,
Cc1ccc(CNc2nc(-c3ccccc3C(F)(F)F)nc3ccccc23)s1,i,
CCOC(=O)c1c(NC(=O)COc2ccccc2)sc(C(C)=O)c1C,i,
Cc1cccc(N2CCN(C(=S)Nc3cc(C)ccn3)CC2)c1,i,
CSc1nc(=O)c2c(n1C)NC(=O)CC2c1cc(F)cc(F)c1 (stereo unspecified),i,
O=C(C1CCCC1)N1CC2(CCN(Cc3ccc(Cl)cc3)C2)Cc2ccccc21 (stereo unspecified),i,
C/C=C(\C)C(=O)OC1CC2C(CC=C3CC(OC4CC(OC)C(OC5CC(OC)C(OC6CC(OC)C(OC7CC(OC)C(O)C(C)O7)C(C)O6)C(C)O5)C(C)O4)CCC32C)C2(O)CCC(C(C)=O)C12C (stereo unspecified),i[5.1 µM],
Cc1nn(Cc2ccccc2)c(C)c1[C@@H]1C=C[C@@H](NC(=O)c2cccs2)C1,i,
CC(=O)c1cccc(NC(=O)NC[C@H]2C[C@@H]3CCN2C[C@@H]3c2cc(-c3ccc(F)cc3)nc(C)n2)c1,i,
CCC(C)C(=O)OC1CCC=C2C=CC(C)C(CCC3CC(O)CC(=O)O3)C21 (stereo unspecified),?,nsP2 cell sec=i;CHIKV NSP2 FL=i;Furin counterscr=i;NS23 peptide cs=i;Papain cs=i;nsP2pro confirm=i;HCV NS3 counter=i
CC1(C)Oc2ncnc(N)c2N=C1c1ccc(C2CCC(CC(=O)O)CC2)cc1 (stereo unspecified),i,
SMILES,nsP2pro primary,others
O=C(Cc1ccccc1)Nc1sc2c(c1C(=O)Nc1ccc(Cl)cc1)CCCC2,?,nsP2 cell sec=?;CHIKV NSP2 FL=i;Furin counterscr=i;NS23 peptide cs=6.5µM;Papain cs=i;nsP2pro confirm=4µM;HCV NS3 counter=i
Cc1ccc(OCCn2c(CCNC(=O)c3ccc([N+](=O)[O-])cc3)nc3ccccc32)cc1,i,
COc1ccc(OC)c(C(O)C(C)N)c1 (stereo unspecified),i,
Cc1ccc(CN(C)c2ncnc3ccc(-c4ccc(CO)o4)cc23)o1,i,
CC(C)(C)NCCCNC(=O)c1cccc(Br)c1,i,
C[C@@H]1CN(C(=O)c2cccc(N3CCNC3=O)c2)C[C@@]1(O)C1CC1,i,
Cc1ccc(S(=O)(=O)NC[C@H]2OC[C@@H](N(C)C)[C@@H]2O)cc1,i,
C[N+](C)(C)CCOP(=O)([O-])OP(=O)(O)OC[C@H]1O[C@@H](n2ccc(N)nc2=O)[C@H](O)[C@@H]1O,i,
CCC(=O)NC[C@@H]1C[C@H]1c1cccc2c1CCO2,i,
Cc1cc(-c2cnc(Nc3ccc(F)cc3)c3c2CCO3)ccn1,i,
Cc1cc(C)nc(NC(=S)N2CCN(c3cc(Cl)cc(Cl)n3)CC2)c1,i,
COc1cncc(NC(=O)c2cccs2)c1,i,
Cc1cccc(NC(=O)N[C@H]2CN(C)c3ccccc3C(c3ccccc3)=N2)c1,?,nsP2 cell sec=i;CHIKV NSP2 FL=?;Furin counterscr=i;NS23 peptide cs=?;Papain cs=i;nsP2pro confirm=?;HCV NS3 counter=i
O=C(NC[C@H]1OC[C@@H](NCc2ccccc2O)[C@@H]1O)c1ccc(F)cc1,i,
Fc1ccc(-c2cccc(CN3CCOCC3)c2)c(Cl)c1,i,
O=C1CCCC2=C1C(c1cccc(Cl)c1)N=C(Nc1nc3ccccc3o1)N2 (stereo unspecified),i,
CC(=O)N1Cc2ccccc2CC2(CCCN2Cc2ccccn2)C1 (stereo unspecified),i,
COCCn1c2c(c(=O)n1-c1ccccc1)CCN(C(=O)c1cc3ccccc3n1C)C2,i,
O=C(Nc1ccc(N2CCC(N3CCCCC3)CC2)c(C(=O)O)c1)c1ccc(Br)cc1,i,
CC(C)CN1C(=O)COC[C@@H]1[C@H](O)c1ccc(NC(=O)c2ccc3c(c2)OCO3)cc1,i,
Cc1cccc(C(=O)N2C[C@H]3OC(=O)N(CCCN4CCOCC4)[C@H]3C2)c1,i,
Cc1ccc(OCCC2CCN(C(=O)c3cc(CN4CCOCC4)on3)C2)cc1 (stereo unspecified),i,
CC(=O)N1c2nc(-c3ccco3)nn2C2(CCCCC2)[C@@H]2CCCC[C@@H]21,i,
CC(C)(C)c1cc(Br)cc([C@H](CC(=O)O)NC(=O)CNC(=O)c2cc(O)cc(NC3=NCC(O)CN3)c2)c1 (stereo partly specified),i,

# Compound activity (PubChem BioAssay)
